From PubChem BioAssay (Tox21)
Records with an inconclusive call do not appear. Active and inactive are the calls of the source. Unless noted, the call rests on the fitted dose curve; in most records, active means well fitted curve in the direction sought with a large enough effect in the repeat runs; inconclusive means weak or mixed curves; inactive means no such curve, though single readings can be large; an effect the other way counts as inactive or inconclusive.

Legend:
[1] = qHTS assay to identify small molecule agonists of the TGF-beta/Smad signaling pathway - cell viability counter screen (AID 1346829); further: top concentration of the series differs between compounds; nearly all actives have a fitted effect of over 45% in size
Method in brief: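 In parallel with the Smad reporter read, viability of HEK 293T cells stably carrying SBE-bla is quantified by ATP luminescence following 5 hr compound treatment.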

[2] = qHTS assay to identify small molecule agonists of the TGF-beta/Smad signaling pathway (AID 1346859; active means well fitted activation curve with a large enough effect in the signal ratio in the repeat runs, not every such curve was filed as active; the % refers to the signal ratio; further: series mostly up to about 77 µM)
Method in brief: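 After overnight seeding, SBE-bla HEK 293T cells are dosed with compounds in DMSO and kept 5 hr at 37 C, 5% CO2. LiveBLAzer-type FRET substrate is then applied for 2 hr at room temperature.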

[3] = molecular target: Thyrotropin-releasing hormone receptor (Homo sapiens) (UniProt P34981); experiment: qHTS assay to identify small molecule antagonists of the thyrotropin-releasing hormone receptor (TRHR) signaling pathway (AID 1346877; active means well fitted inhibition curve with a large enough effect in the repeat runs, not every such curve was filed as active; further: series mostly up to about 51 µM)
Method in brief: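 TRHR-expressing HEK293 cells were seeded, cultured 18 h at 37 °C, then loaded with calcium dye for 2 h. Compounds were pre-incubated 5 min at room temperature before 1 nM TRH (final) was added, and kinetic fluorescence was recorded for 3 min.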

[4] = molecular target: Thyrotropin-releasing hormone receptor (Homo sapiens) (UniProt P34981); experiment: qHTS assay to identify small molecule agonists of the thyrotropin-releasing hormone receptor (TRHR) signaling pathway (AID 1346891; calls by dose curve; further: series mostly up to about 58 µM)
Method in brief: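 Compounds were tested as agonists at 15 concentrations, in triplicate, on TRHR-Hek293 cells; calcium-sensitive dye fluorescence was recorded for 3 min following addition.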

[5] = Human pregnane X receptor (PXR) small molecule agonists, qHTS cell viability counter screen (AID 1346977); further: nearly all actives have a fitted effect of over 50% in size
Method in brief: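 Viability counter screen: CellTiter-Fluor signal in PXR-Luc HepG2 cells, 24hr compound exposure, 37C, 5% CO2.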

[6] = Caspase-3/7 induction in HepG2 cells by small molecules, qHTS assay (AID 1346978); further: nearly all actives have a fitted effect of over 15% in size
Method in brief: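 Wild-type HepG2 cells (2,000/well) were settled 5 h at 37 C, 5% CO2, then exposed to compounds in DMSO for 17 h. Caspase-3/7 activity was read by luminescence 30 min after adding Caspase-Glo 3/7 reagent at room temperature.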

[7] = Caspase-3/7 induction in CHO-K1 cells by small molecules, qHTS cell viability counter screen (AID 1346979); further: nearly all actives have a fitted effect of over 35% in size
Method in brief: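 Viability readout by fluorescence (CellTiter-Fluor) on wild-type CHO-K1 cells exposed for 16hr at 37C and 5% CO2 to compounds delivered in DMSO; reagent incubated 1hr before reading.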

[8] = Caspase-3/7 induction in CHO-K1 cells by small molecules, qHTS assay (AID 1346980); further: nearly all actives have a fitted effect of over 15% in size
Method in brief: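 Wild-type cells were seeded at 1,500 per well and settled 5 hr at 37 C, 5% CO2, then exposed to DMSO-dissolved compounds for 17 hr. Caspase-Glo 3/7 reagent was added, and luminescence was read after 30min at room temperature.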

[9] = Caspase-3/7 induction in HepG2 cells by small molecules, qHTS cell viability counter screen (AID 1346981); further: series mostly up to about 92 µM; nearly all actives have a fitted effect of over 30% in size
Method in brief: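 Wild-type HepG2 cells (2,000/well) were allowed to settle for 5 hr at 37 C, 5% CO2, then dosed with compounds in DMSO by pin transfer. After 16 hr at 37 C, CellTiter-Fluor was added and fluorescence read 1 hr later.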

[10] = molecular target: Nuclear receptor subfamily 1 group I member 2 (Homo sapiens) (UniProt O75469); experiment: Human pregnane X receptor (PXR) small molecule agonists, qHTS assay (AID 1346982); further: nearly all actives have a fitted effect of over 35% in size
Method in brief: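 PXR-Luc HepG2 cells (CYP3A4 promoter-driven luciferase) were seeded in medium with 5% charcoal-stripped FBS, left 5 hr at 37 C, then exposed to compounds in DMSO for 24 hr. Luminescence was read after ONE-Glo addition.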

[11] = molecular target: Nuclear receptor subfamily 1 group I member 2 (Rattus norvegicus) (UniProt Q9R1A7); experiment: Rat pregnane X receptor (rPXR) activation by small molecules, qHTS assay (AID 1346983); conditions: rPXR luciferase reporter cells, One-Glo luminescence, 24 h; active compounds read high; further: nearly all actives have a fitted effect of over 20% in size
Method in brief: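 Cell-based rPXR luciferase reporter assay, 2,000 cells per well, rested 5hr at 37 C before compound addition in DMSO, then 24 hr at 37 C. One-Glo reagent was added and luminescence read after 30 min at room temperature.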

[12] = molecular target: Nuclear receptor subfamily 1 group I member 2 (Homo sapiens) (UniProt O75469); experiment: CYP3A4 induction through human pregnane X receptor (PXR) by small molecules, qHTS assay (AID 1346984); further: nearly all actives have a fitted effect of over 40% in size
Method in brief: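 DPX-2 cells (HepG2 co-transfected with PXR and CYP3A4 promoter-luciferase) treated with compounds 24 h at 37C; luciferin-IPA CYP3A4 substrate 3uM final added for 3 h, then One-Glo; luminescence read. qHTS format.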

[13] = molecular target: Nuclear receptor subfamily 1 group I member 2 (Homo sapiens) (UniProt O75469); experiment: Human pregnane X receptor (PXR) activation by small molecules, qHTS assay (AID 1346985); further: nearly all actives have a fitted effect of over 40% in size
Method in brief: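 DPX-2 cells (HepG2 co-transfected with a PXR response element and a CYP3A4-promoter luciferase construct) were seeded at 2,000 per well, rested 5 hr at 37C, then exposed to DMSO-dissolved compounds for 24 hr. Activation was read as luciferase luminescence.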

[14] = molecular target: Cytochrome P450 2D6 (Homo sapiens) (UniProt P10635); experiment: Cytochrome P450 Family 2 Subfamily D Member 6 (CYP2D6) small molecule antagonists: luciferase reporter qHTS assay (AID 1671196); further: series mostly up to about 120 µM; nearly all actives have a fitted effect of over 50% in size
Method in brief: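 CYP2D6 enzyme–substrate mix was held with compound for 10 min at room temperature, then NADPH regeneration solution was added and the reaction ran 1 h at room temperature. Luciferin product was detected by luminescence after 20 min with detection reagent.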

[15] = molecular target: Cytochrome P450 2C19 (Homo sapiens) (UniProt P33261); experiment: Cytochrome P450 Family 2 Subfamily C Member 19 (CYP2C19) small molecule antagonists: luciferase reporter qHTS assay (AID 1671197); further: series mostly up to about 120 µM; nearly all actives have a fitted effect of over 65% in size
Method in brief: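 Compounds were tested on CYP2C19 activity via proluciferin conversion to luciferin. The 37C, 1 h reaction followed NADPH addition; detection reagent stopped it.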

[16] = molecular target: Cytochrome P450 2C9 (Homo sapiens) (UniProt P11712); experiment: Cytochrome P450 Family 2 Subfamily C Member 9 (CYP2C9) small molecule antagonists: luciferase reporter qHTS assay (AID 1671198); further: series mostly up to about 120 µM; nearly all actives have a fitted effect of over 50% in size
Method in brief: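 CYP2C9 activity was measured with a P450-Glo proluciferin substrate. Enzyme–substrate mix was held with compound for 10 min at room temperature, then NADPH regeneration solution was added for 1 h at 37C. Luciferin product was read as luminescence.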

[17] = molecular target: Cytochrome P450 1A2 (Homo sapiens) (UniProt P05177); experiment: Cytochrome P450 Family 1 Subfamily A Member 2 (CYP1A2) small molecule antagonists: luciferase reporter qHTS assay (AID 1671199); further: series mostly up to about 120 µM; nearly all actives have a fitted effect of over 50% in size
Method in brief: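 Human CYP1A2 activity measured with a P450-Glo proluciferin substrate; compounds in DMSO preincubated 10 min at room temperature with enzyme-substrate mix, then NADPH regeneration system added for 1 h. Luciferin detection reagent, 20 min, luminescence read.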

[18] = molecular target: Voltage-gated inwardly rectifying potassium channel KCNH2 (Homo sapiens) (UniProt Q12809); experiment: Human Ether-a-go-go-Related Gene (hERG) channel small molecule antagonists: fluorescence cell-based qHTS assay (AID 1671200)
Method in brief: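 Thallium served as the potassium surrogate; its influx into dye-loaded U2OS cells carrying the channel was measured by fluorescence over 2 min.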

[19] = molecular target: Cytochrome P450 3A4 (Homo sapiens) (UniProt P08684); experiment: Cytochrome P450 Family 3 Subfamily A Member 4 (CYP3A4) small molecule antagonists: luciferase reporter qHTS assay (AID 1671201)
Method in brief: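 Relative luminescence units after 20 min with luciferin detection reagent served as read-out. Beforehand, CYP3A4 turned over a proluciferin substrate for 1 h at room temperature with NADPH regeneration, following 10 min compound preincubation.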
On the % scale 0 is the no-effect control and ±100 the full control effect.

Chain of Cytochrome P450 2C19 (Homo sapiens) (P33261 whole entry, looked up): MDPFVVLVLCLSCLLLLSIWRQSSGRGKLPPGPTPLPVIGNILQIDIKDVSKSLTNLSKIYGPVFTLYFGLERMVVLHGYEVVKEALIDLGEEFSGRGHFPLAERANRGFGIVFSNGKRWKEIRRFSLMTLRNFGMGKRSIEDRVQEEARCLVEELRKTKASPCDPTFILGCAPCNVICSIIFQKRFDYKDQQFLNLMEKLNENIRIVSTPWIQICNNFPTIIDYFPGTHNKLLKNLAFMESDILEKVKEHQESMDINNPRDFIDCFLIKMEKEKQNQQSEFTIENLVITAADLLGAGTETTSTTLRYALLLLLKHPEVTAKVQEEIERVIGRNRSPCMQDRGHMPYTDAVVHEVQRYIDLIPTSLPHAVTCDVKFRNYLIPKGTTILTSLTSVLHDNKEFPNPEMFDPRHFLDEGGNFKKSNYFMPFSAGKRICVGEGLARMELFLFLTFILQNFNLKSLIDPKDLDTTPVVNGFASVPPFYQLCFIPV
Chain of Cytochrome P450 2D6 (Homo sapiens) (P10635 whole entry, looked up): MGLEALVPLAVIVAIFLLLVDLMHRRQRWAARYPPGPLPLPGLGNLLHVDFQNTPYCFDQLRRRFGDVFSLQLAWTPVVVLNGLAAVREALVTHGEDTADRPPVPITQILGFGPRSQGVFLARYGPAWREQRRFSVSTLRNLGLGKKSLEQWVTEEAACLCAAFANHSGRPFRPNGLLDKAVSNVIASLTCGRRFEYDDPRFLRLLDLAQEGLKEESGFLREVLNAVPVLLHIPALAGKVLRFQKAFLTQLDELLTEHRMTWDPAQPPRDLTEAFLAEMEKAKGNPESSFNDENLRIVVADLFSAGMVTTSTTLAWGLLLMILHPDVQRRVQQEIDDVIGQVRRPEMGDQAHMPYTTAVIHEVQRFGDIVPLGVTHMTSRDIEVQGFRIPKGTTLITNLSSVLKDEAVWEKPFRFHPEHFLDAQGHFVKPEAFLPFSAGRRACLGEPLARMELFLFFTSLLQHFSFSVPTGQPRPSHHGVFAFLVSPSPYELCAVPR
Chain of Cytochrome P450 3A4 (Homo sapiens) (P08684 whole entry, looked up): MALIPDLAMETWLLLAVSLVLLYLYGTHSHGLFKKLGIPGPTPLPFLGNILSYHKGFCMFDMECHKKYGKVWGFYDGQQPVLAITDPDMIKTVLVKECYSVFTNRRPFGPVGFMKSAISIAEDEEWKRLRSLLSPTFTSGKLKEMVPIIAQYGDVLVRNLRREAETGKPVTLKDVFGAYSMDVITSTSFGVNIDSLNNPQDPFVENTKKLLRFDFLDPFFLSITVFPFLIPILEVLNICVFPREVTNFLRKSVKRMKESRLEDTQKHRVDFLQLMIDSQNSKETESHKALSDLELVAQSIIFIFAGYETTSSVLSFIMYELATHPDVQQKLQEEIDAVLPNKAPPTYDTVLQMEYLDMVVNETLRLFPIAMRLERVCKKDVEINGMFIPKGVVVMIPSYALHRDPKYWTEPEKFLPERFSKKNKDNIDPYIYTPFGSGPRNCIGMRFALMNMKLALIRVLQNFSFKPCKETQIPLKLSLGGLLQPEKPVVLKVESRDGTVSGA
Chain of Cytochrome P450 1A2 (Homo sapiens) (P05177 whole entry, looked up): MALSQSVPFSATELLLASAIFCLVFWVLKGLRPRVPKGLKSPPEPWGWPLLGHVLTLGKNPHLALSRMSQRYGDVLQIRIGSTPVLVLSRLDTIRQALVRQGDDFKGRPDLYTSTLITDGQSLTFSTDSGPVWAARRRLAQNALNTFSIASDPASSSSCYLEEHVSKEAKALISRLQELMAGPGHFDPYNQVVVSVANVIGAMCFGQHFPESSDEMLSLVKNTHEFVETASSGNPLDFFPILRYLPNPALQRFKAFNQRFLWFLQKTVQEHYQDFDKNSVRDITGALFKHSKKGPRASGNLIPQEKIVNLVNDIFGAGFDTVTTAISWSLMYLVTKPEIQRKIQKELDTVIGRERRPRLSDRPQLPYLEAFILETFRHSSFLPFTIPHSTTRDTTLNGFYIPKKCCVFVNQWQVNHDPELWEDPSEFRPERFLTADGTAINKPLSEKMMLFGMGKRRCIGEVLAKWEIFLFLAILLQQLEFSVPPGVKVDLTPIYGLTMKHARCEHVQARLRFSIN
Chain of Cytochrome P450 2C9 (Homo sapiens) (P11712 whole entry, looked up): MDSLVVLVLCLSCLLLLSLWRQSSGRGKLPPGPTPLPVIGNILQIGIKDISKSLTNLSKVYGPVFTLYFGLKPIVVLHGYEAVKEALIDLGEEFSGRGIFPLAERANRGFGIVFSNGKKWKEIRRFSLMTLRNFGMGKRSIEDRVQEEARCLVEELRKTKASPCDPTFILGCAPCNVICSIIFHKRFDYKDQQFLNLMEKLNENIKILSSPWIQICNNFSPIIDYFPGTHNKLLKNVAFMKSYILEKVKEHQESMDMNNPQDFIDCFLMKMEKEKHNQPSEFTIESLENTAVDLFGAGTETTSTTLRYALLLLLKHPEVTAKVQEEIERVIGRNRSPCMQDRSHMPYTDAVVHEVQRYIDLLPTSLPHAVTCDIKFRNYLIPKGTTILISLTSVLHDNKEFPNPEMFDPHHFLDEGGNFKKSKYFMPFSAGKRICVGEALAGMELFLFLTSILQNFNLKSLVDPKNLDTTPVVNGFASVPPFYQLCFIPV
Chain of Thyrotropin-releasing hormone receptor (Homo sapiens) (P34981 whole entry, looked up): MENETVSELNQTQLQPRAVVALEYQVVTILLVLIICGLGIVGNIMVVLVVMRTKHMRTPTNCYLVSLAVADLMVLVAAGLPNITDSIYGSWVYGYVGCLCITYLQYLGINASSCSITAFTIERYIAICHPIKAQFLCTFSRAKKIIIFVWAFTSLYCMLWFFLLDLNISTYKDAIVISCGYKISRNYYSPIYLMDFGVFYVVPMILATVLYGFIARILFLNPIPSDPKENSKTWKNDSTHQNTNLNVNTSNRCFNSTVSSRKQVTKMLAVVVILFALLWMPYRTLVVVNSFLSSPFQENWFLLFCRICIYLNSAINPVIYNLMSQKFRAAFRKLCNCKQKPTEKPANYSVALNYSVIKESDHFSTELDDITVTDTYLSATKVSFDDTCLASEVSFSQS
Chain of Voltage-gated inwardly rectifying potassium channel KCNH2 (Homo sapiens) (Q12809 whole entry, looked up): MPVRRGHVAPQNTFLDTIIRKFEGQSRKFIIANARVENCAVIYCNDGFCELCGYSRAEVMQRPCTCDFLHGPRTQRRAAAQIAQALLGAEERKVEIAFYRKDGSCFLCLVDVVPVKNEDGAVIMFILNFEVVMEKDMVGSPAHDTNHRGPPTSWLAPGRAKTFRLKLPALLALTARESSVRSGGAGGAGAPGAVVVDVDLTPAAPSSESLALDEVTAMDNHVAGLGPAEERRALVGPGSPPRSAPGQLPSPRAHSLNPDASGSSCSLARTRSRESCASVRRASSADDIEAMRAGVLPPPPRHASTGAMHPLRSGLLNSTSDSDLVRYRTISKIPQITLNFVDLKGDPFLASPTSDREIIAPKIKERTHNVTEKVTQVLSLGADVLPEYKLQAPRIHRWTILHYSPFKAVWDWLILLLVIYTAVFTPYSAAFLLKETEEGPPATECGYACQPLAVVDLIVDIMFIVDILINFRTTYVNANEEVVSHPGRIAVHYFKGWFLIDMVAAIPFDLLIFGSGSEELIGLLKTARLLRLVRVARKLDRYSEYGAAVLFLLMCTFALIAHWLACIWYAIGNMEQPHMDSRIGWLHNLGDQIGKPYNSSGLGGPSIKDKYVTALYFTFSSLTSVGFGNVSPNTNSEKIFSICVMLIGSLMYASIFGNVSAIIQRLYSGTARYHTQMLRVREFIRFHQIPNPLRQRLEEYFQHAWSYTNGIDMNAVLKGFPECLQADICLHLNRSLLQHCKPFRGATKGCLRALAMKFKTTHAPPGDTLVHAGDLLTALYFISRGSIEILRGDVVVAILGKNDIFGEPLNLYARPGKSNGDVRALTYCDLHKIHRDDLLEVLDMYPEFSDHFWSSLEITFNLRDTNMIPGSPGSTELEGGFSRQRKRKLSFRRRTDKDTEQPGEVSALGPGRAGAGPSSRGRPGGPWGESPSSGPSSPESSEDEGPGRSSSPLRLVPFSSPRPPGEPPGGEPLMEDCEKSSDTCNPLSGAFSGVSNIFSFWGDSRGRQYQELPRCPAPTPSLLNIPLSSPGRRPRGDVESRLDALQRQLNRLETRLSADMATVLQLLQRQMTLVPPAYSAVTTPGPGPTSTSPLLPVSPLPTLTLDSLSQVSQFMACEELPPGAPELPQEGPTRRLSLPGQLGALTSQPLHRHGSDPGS
Chain of Nuclear receptor subfamily 1 group I member 2 (Homo sapiens) (O75469 whole entry, looked up): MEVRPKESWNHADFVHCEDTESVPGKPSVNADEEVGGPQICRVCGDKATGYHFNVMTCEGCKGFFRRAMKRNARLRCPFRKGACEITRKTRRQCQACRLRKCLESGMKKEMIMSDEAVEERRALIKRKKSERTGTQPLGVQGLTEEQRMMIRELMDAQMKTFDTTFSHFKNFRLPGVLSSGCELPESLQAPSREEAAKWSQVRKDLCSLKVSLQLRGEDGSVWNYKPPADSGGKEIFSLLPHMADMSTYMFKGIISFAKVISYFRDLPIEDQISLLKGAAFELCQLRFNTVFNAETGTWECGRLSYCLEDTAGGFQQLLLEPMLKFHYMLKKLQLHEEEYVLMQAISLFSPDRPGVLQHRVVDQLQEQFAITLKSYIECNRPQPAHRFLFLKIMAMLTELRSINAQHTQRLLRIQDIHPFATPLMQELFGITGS
Chain of Nuclear receptor subfamily 1 group I member 2 (Rattus norvegicus) (Q9R1A7 whole entry, looked up): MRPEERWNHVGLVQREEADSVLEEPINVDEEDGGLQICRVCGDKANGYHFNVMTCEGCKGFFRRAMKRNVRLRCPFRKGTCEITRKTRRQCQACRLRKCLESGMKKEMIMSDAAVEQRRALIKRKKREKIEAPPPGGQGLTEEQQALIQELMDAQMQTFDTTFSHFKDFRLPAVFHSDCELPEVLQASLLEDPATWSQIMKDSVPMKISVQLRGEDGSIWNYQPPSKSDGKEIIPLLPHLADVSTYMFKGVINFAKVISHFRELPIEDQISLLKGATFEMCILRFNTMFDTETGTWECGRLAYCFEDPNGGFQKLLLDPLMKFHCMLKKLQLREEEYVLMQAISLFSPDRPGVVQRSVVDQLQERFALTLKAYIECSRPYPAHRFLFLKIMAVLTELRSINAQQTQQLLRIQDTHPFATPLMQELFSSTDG

CC1(C)O[C@H]2CC(=O)OC[C@]23[C@H]2CC[C@@]4(C)[C@H](c5ccoc5)OC(=O)[C@H]5O[C@]54[C@]2(C)C(=O)C[C@@H]13
inactive: outcome [1] | outcome [2] | outcome [3] | outcome [4] | outcome [5] | outcome [6] | Potency [7] | outcome [8] | outcome [9] | Potency [10] | max activation [11] 5.81% | Potency [12] | Potency [13] | Potency [14] | Potency [15] | Potency [16] | Potency [17] | Potency [18]

CCN1CCCC1CN (stereo not given)
inactive: outcome [1] | outcome [2] | outcome [3] | outcome [4] | outcome [5] | outcome [6] | Potency [7] | outcome [8] | outcome [9] | Potency [10] | Potency [14] | Potency [16] | Potency [17] | Potency [18] | Potency [19]

CCCCOC(=O)[C@H](C)O
inactive: outcome [1] | outcome [2] | outcome [3] | outcome [4] | outcome [5] | outcome [6] | Potency [7] | outcome [8] | outcome [9] | Potency [10] | Potency [14] | Potency [15] | Potency [16] | Potency [17] | Potency [18] | Potency [19]

CC(O)CC(C)O (stereo not given)
inactive: outcome [1] | outcome [2] | outcome [3] | outcome [4] | outcome [5] | outcome [6] | Potency [7] | outcome [8] | outcome [9] | Potency [10] | Potency [15] | Potency [16] | Potency [18] | Potency [19]

CC(C)(C)NC[C@H](O)COc1cccc2c1CCCC2=O
inactive: outcome [1] | outcome [2] | outcome [3] | outcome [4] | outcome [5] | outcome [6] | Potency [7] | outcome [8] | outcome [9] | Potency [10] | max activation [11] 0.088% | Potency [12] | Potency [13] | Potency [16] | Potency [17] | Potency [18] | Potency [19]

CC(C)=CCC/C(C)=C/COC=O
inactive: outcome [1] | outcome [2] | outcome [3] | outcome [4] | outcome [5] | outcome [6] | Potency [7] | outcome [8] | outcome [9] | Potency [10] | Potency [14] | Potency [15] | Potency [16] | Potency [18] | Potency [19]

OCCN1CCOCC1
inactive: outcome [1] | outcome [2] | outcome [3] | outcome [4] | outcome [5] | outcome [6] | Potency [7] | outcome [8] | outcome [9] | Potency [10] | Potency [15] | Potency [16] | Potency [17] | Potency [18] | Potency [19]
